# Screens as filed in PubChem BioAssay.
# An excerpt weighted towards active compounds, which were near 3.4% of everything screened.
# FBW7 act = human FBW7 E3 ligase activation, primary screen; Q969H0; AlphaScreen FBW7–phospho-cyclin E peptide binding, activator screen; normalized activity (activation), % at 26.1 µM; 0.13% of 650,000 active; AID 1259310; in the data active means normalized activity above about 1.9%;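 further: purified mutant Fbw7 with reduced substrate affinity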
# MITF primary = inhibitors of human MITF; O75030; AlphaScreen MITF homodimerization, bead proximity signal; inhibition, % at 2.6 µM; 0.91% of 650,000 active; in the data active means inhibition above about 50%;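 further: 0% = vehicle wells with protein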
# Target sequence (O75030 whole entry, looked up): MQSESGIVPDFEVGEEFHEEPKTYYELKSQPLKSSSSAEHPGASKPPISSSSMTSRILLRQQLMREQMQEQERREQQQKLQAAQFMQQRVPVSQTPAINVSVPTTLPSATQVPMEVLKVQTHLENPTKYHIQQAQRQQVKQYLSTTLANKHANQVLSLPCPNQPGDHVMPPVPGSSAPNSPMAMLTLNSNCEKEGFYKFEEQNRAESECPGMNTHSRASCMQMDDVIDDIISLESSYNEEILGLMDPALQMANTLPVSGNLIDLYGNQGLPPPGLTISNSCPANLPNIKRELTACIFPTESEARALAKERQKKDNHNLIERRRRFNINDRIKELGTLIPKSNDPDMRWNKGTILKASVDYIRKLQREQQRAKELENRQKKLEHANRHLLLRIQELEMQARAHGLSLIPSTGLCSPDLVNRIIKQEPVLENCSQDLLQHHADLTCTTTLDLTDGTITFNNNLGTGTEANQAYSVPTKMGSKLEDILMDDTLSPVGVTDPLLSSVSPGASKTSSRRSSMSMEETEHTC
# GPR151 ag = activates the human receptor GPR151; Q8TDV0; PathHunter beta-arrestin GPR151 cells, luminescence; activation, % at 11.2 µM; 1% of 650,000 active; in the data active means activation above about 4.9%;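 further: 0% = median of compound wells and 100% = cells with positive control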
# TEAD-YAP inh = TEAD-YAP interaction inhibition | HEK-TIYL cells, TEAD-Gal4/YAP UAS-luciferase luminescence | inhibition, % at 9.12 µM | 1.4% of 640,000 active | AID 1259422; in the data active means inhibition above about 32%;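 further: 0% = median of test compound wells and 100% = reference inhibitor wells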
# GPR151 confirm = human GPR151 activation, confirmation screen. AID 1508609. 6,700 tested, under 10 active. GPR151 PathHunter beta-arrestin cells, luminescence, 90 min; % of EA-reagent control over plate median. shares compounds with GPR151 ag. activation, % at 11.2 µM;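 active means mean percent activation across replicates above the confirmation screen cutoff of 4.91%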
# GPR119 counter = GPR119 activation, counter-screen for GPR151 activators. activation, % at 11.2 µM. GPR119 PathHunter beta-arrestin cells, luminescence, 90 min; 0 = compound-well median, 100 = enzyme-acceptor control. 0.3% of 6,700 active. shares compounds with GPR151 ag;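 active means mean percent activation in the counterscreen above 29.09%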;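 further: counterscreen on off-target GPR119 to flag nonselective hits from the GPR151 activator screen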
# * = called active by the depositor; . = no result given.
SMILES,FBW7 act,MITF primary,GPR151 ag,TEAD-YAP inh,GPR151 confirm,GPR119 counter
CCOC(=O)c1oc2ccccc2c1NC(=O)C1COc2ccccc2O1 (stereo unspecified),0.1,-0.1,5.5*,10.4,-0.1,3.5
CCOC1OC(=O)C(Cl)=C1Nc1cccc(C)c1 (stereo unspecified),-0.1,-0.8,5.0*,5.8,-0.3,2.9
Cc1cc(=O)n2[nH]c(NCc3cccc(Cl)c3)nc2n1,0.1,9.0,-0.4,-0.7,.,.
COc1cccc(C(=O)Nn2c(-c3ccc(Br)cc3)nc3ccccc3c2=O)c1,-0.2,8.3,-0.4,2.9,.,.
CCCCCCCCCCCCC/C=C/[C@@H](O)[C@H](COP(=O)(O)O)NC(=O)CCCCCCC,.,-6.8,5.2*,.,0.4,-10.7
Nc1nc(N2CCOCC2)nc(N2CCOCC2)c1[N+](=O)[O-],-0.3,-4.0,6.5*,3.2,0.2,-8.9
Cc1ccc(S(=O)(=O)CCC(=O)N2CCN(c3ccccn3)CC2)cc1,0.0,4.0,5.1*,-2.8,-0.2,-3.4
CCN1CCN(C(=O)CN(C)S(=O)(=O)c2ccc(Cl)cc2)CC1,-0.1,8.1,19.8*,-1.4,-0.3,-1.6
O=C(Cc1cccs1)NCCCCc1ccccc1,0.0,10.5,1.5,-26.6,.,.
COc1ccc(C2CNCC2c2nc3ccc(-c4cn[nH]c4)cc3[nH]2)cc1 (stereo unspecified),-0.1,-20.0,6.0*,2.5,-0.5,-4.3
COc1ccc(CC2(CO)CCN(Cc3cccnc3)CC2)cc1,-0.1,-5.1,1.4,6.3,.,.
COc1cccc(-c2n[nH]c3c2C(c2ccc(O)cc2)NC3=O)c1 (stereo unspecified),0.2,6.9,-1.0,21.7,.,.
Cc1cc(Br)ccc1NC(=O)NCc1noc2ccccc12,-0.1,-0.1,6.1*,-3.7,-1.0,5.6
Cc1cc(C)c(S(=O)(=O)N2CCCC2CNC(=O)C(=O)Nc2ccccc2C)c(C)c1 (stereo unspecified),0.3,-8.9,-0.6,0.8,.,.
O=C(O)c1ccc(NC(=O)c2cccc(S(=O)(=O)Nc3cccc(F)c3)c2)cc1,-0.1,-2.7,8.7*,-0.1,0.1,3.7
N#CC1=C(SCC(=O)Nc2nccs2)NC(=O)CC1c1ccc(Cl)cc1 (stereo unspecified),0.2,12.7,2.6,3.1,.,.
Fc1cccc(-c2cc3nc4c(c(N5CCOCC5)n3n2)CCC4)c1,-0.3,6.9,6.7*,0.3,1.9,9.0
COC(=O)C(CC(C)C)NC(=O)CSC1=NC(=O)C(c2ccccc2)C(=O)N1 (stereo unspecified),0.2,5.0,5.6*,-0.4,-0.8,-16.1
Cc1ccc(NC(=O)c2cnc(SCC(=O)N3CCCC3)n(C)c2=O)cc1,0.1,13.7,-4.1,-9.4,.,.
CC(=O)N1N=C(c2c(-c3ccccc3)c3cc(Br)ccc3[nH]c2=O)CC1c1ccco1 (stereo unspecified),0.7,16.0,-1.2,3.5,.,.
CCN(CCn1cccn1)c1nc2nonc2nc1NCc1ccccc1,0.0,7.9,6.5*,-4.5,0.4,2.3
CC(=O)c1ccc(OCc2cc(C(=O)NC(C)CCn3cccn3)no2)cc1 (stereo unspecified),-0.1,9.4,6.3*,-49.2,0.8,-3.0
CC(=O)N1CCN(c2ccc(NC(=O)c3ccccc3)cc2)CC1,-0.2,37.6,-1.0,-48.9,.,.
COc1ccc(C(=O)Oc2c(CN3CCOCC3)cc(Cl)c3cccnc23)cc1OC,-0.1,0.4,-1.0,0.2,.,.
CCN1C(=O)Cc2cc(NC(=O)c3ccc(C(C)(C)C)cc3)ccc21,0.1,11.8,5.2*,4.0,1.0,2.8
COc1ccccc1-c1cnc2ccc(NCc3ccc(S(N)(=O)=O)cc3)nn12,0.0,-10.5,9.4*,3.5,0.2,9.2
CCOc1ccc(CC(=O)Nc2ccc(-c3cn4c(n3)SCC4)cc2)cc1,-0.1,-15.0,5.1*,-5.8,-0.5,4.6
CC(C)(C)c1ccc(C(=O)NC(=S)Nc2ccc(S(N)(=O)=O)cc2)cc1,0.2,11.1,-0.4,-5.1,.,.
COc1ccc(Cl)cc1C(=O)Nc1nc2ccc(S(C)(=O)=O)cc2s1,0.1,5.5,-0.6,-3.3,.,.
CCCN1C(=O)c2ccc(C(=O)Nc3ccc(Br)cc3C(=O)O)cc2C1=O,-0.2,-2.0,0.2,-5.0,.,.
